Inconclusive results are not listed. A call without a number means that no potency is given here. Values without a mark were called inactive. Calls of active or inactive are those of the source. Calls follow the shape of the dose curve; as a rule, active = well fitted activation curve with a large enough effect in the repeat runs; inconclusive = weak or mixed curves; inactive = flat fitted curve, though single readings scatter.
Test: Caspase-3/7 induction in HepG2 cells by small molecules, qHTS assay (AID 1346978); also: nearly all actives have a fitted effect of over 15% in size
Conditions: HepG2 caspase-3/7 activation, Caspase-Glo luminescence, 17 h; series mostly up to 92.4 µM
From the text: National Center for Advancing Translational Sciences [NCATS] NIH Chemical Genomics Center [NCGC] U.S. Environmental Protection Agency [EPA] National Institutes of Environmental Health Sciences [NIEHS] National Toxicology Program [NTP] Assay overview: Apoptosis is a process of programmed cell death and plays a central role in the development of multicellular organisms. It is a highly regulated process and induces cell death by activating caspases, which are the members of cysteine aspartic acid-specific protease (caspase) family. Caspases involved in apoptosis are classified by their mechanism of action as initiator caspases (caspase-2, -8, -9 and -10) and executioner caspases (caspase-3, -6, and -7). Inhibition of apoptosis results in number of cancers, autoimmune diseases, inflammatory diseases and viral infection. To identify small molecule compounds that induce apoptosis, a homogeneous, luminescent Caspase-Glo 3/7 assay was used. Wild type HepG2 cells were used to screen Tox21 libraries for identifying caspase-3/7 activity inducers.
Assay Protocol Summary: HepG2 cells were dispensed at 2,000 per well in 5uL of culture medium into white solid bottom 1536-well plates (Corning Life Sciences, Corning, NY) using a Multidrop Combi (Thermo Scientific, Waltham, MA) dispenser. The assay plates were incubated at 37 C and 5% CO2 for 5hr, and then 23nL of compounds dissolved in DMSO and positive control were transferred using a Pintool station (Wako, San Diego, CA). The assay plates were incubated at 37C and 5% CO2 for 17hr. For caspase-3/7 activity read, 4uL of Caspase-Glo 3/7 reagent (Promega Corporation, Madison, WI) was added to each well of the assay plates using Flying Reagent Dispenser (FRD, Aurora Discovery, San Diego, CA) and incubated the assay plates at room temperature for 30min. The luminescence signal was quantified using a ViewLux plate reader (Perkin Elmer, Shelton, CT).
Potency is read from the fitted curve at half-maximal effect.

SMILES | Potency | caspase activation
C#C[C@]1(O)CC[C@H]2[C@@H]3CCc4cc(OC5CCCC5)ccc4[C@H]3CC[C@@]21C | inactive | –
CCCCCCCCCOS(=O)(=O)O | inactive | –
CCO[Si](CCCCl)(OCC)OCC | inactive | –
COc1ccc(-c2nc3ccc(C4=NNC(=O)CC4C)cc3[nH]2)cc1 (stereo not given) | inactive | –
Cc1ccccc1S(=O)(=O)O | inactive | –
O=C(OCCc1ccccc1)c1ccccc1 | inactive | –
O=[N+]([O-])c1cccc(S(=O)(=O)O)c1 | inactive | –
CN1CCN(C(c2ccccc2)c2ccccc2)CC1 | inactive | –
O=CC1CC=CCC1 (stereo not given) | inactive | –
Nc1cccc(S(=O)(=O)c2cccc(N)c2)c1 | inactive | –
C=CCOC(=O)CCC1CCCCC1 | inactive | –
C/C=C(/C(=C/C)c1ccc(OC(C)=O)cc1)c1ccc(OC(C)=O)cc1 | inactive | –
C=C(C)C(=O)OCC | inactive | –
CC(C)(COC(=O)c1ccccc1)COC(=O)c1ccccc1 | inactive | –
CCCCOC(=O)CCCCCCCC(=O)OCCCC | inactive | –
CCCCCCCCCCCC(=O)OC[C@@H](O)[C@H]1OC[C@H](OCCO)[C@H]1OCCO | inactive | –
C[N+](C)(C)CCOC(=O)CCC(=O)OCC[N+](C)(C)C | inactive | –
Nc1c(CC(=O)O)cccc1C(=O)c1ccc(Br)cc1 | inactive | –
CCCCCCCCCCCCN1CCCCCC1=O | inactive | –
C[C@H](CCC(=O)O)[C@H]1CC[C@H]2[C@@H]3CC[C@@H]4C[C@H](O)CC[C@]4(C)[C@H]3C[C@H](O)[C@]12C | inactive | –

SMILES | Potency | caspase activation
Cc1ccc(C(C)OC(=O)C2(C)CCC(C(=O)O)C2(C)C)cc1 (stereo not given) | inactive | –
Cc1ccc(C(=O)Oc2ccc(C(O)CNC(C)(C)C)cc2OC(=O)c2ccc(C)cc2)cc1 (stereo not given) | inactive | –
CC(=O)[O][Al][O]C(C)=O | inactive | –
COC(=O)c1ccc(I)cc1S(=O)(=O)NC(=O)Nc1nc(C)nc(OC)n1 | inactive | –
CN1CCC(N(Cc2cccs2)c2ccccc2)CC1 | inactive | –
CCOC(=O)C1=C[C@]2(CC)CCCN3CCc4c(n1c1ccccc41)[C@@H]32 | inactive | –
CC(C)(C)Cl | inactive | –
C=CCOc1ccccc1OCC(O)CNC(C)C (stereo not given) | inactive | –
O=C(O)CC(=O)C(=O)O | inactive | –
CC[N+]1(CC)CCC(=C(c2ccccc2)c2ccccc2)C1C (stereo not given) | inactive | –
Nc1ccc(N)c2c1C(=O)c1ccccc1C2=O | inactive | –
CC1=CCCC(C)(C)C12CCC(C)O2 (stereo not given) | inactive | –
CC(=O)[O][Al] | inactive | –
Cc1nn(C)c(Oc2ccccc2)c1/C=N/OCc1ccc(C(=O)OC(C)(C)C)cc1 | inactive | –
COS(=O)(=O)C(F)(F)F | inactive | –
Cc1cccc(C)c1OCC(=O)N[C@@H](Cc1ccccc1)[C@@H](O)C[C@H](Cc1ccccc1)NC(=O)[C@H](C(C)C)N1CCCNC1=O | inactive | –
COc1cc2nc(N(C)CCCNC(=O)C3CCCO3)nc(N)c2cc1OC (stereo not given) | inactive | –
CN(C)CCN(Cc1ccsc1)c1ccccn1 | inactive | –
CN(C)c1ccc(/C=C/c2ccc([N+](=O)[O-])cc2)cc1 | – | 0.696% [at 8.39 µM]
C=CC(=O)OCCOCCOCCOCCOC(=O)C=C | 68 µM (active) | –
